Residue numbers refer to the chain shown, from its start. The full ranking holds about 24,000 sequences; the median of “enrichment r” is about 0.99, and the highest 2% start at about 3.7. What follows is part of a selection rich in the highest values, with near analogues and random picks from the rest.

First the molecules themselves.
T1: UNK ZnF1-3 (human, UniProt Q9C0B0 31-174)
T1 sequence: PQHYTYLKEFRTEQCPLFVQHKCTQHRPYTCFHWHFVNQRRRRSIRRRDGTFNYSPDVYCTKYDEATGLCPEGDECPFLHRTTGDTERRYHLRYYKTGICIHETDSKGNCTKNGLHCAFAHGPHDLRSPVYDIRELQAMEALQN

B1: chr2:219525992:219525993:+_ENSG00000074582_ENST00000359273|hu_mus|FALSE|FALSE (ssRNA)
RNA: GGGAGUUCUACAGUCCGACGAUCGAUCCAUUUUCCCUGAUACCAAAUGAAGUGGUUUCCAGGGCUGGGGAUAAAUUCAAACUUGGUGGAGAUCCGGCCACUUUCAUGCUGAAGGUAUGAGGUUUCAACACUGAGGUGCUGAGUCAACAGAGGAUUGAGCAUCA
B2: 156047189_156047309_678_CDS_ENSG00000254726_ENST00000532414|human|control|control (ssRNA)
RNA: GGGAGUUCUACAGUCCGACGAUCGAUGGUUGCCCCUUUGGGGCCCACCACCAGCCCCACCACGCGGUAGGGCACCCGCACACGGAUGGUCACCUGGCCGGGCAGAGCAGGAGCCACACCAAAGGCGGCGCCUGACUUGUUGCGCAACAGAGGAUUGAGCAUCA
B3: 107436344_107436464_280_CDS_ENSMUSG00000020721_ENSMUST00000106746|mouse|control|control (ssRNA)
RNA: GGGAGUUCUACAGUCCGACGAUCGGCAAUUCUGUAAAGAAGACUCUCAAUUUUGAUGCGCUCAACCUCCACCGGGCACGGCCCUGUGAAGUCUGCCAUGGAGUACUGGCCAAGAGAGAGCAGGGCGUCGGUGCAGUGCUGGAGCAACAGAGGAUUGAGCAUCA
B4: 139370288_139370408_1793_CDS_ENSG00000148396_ENST00000313050|human|control|control (ssRNA)
RNA: GGGAGUUCUACAGUCCGACGAUCGGUUGAGGGCUGGGACACGCUGCCACGGUAAUUCUGGCUCACAGUGGUCUCGUCUGUUUCACCUCCUACGGGAGAAGAAUCGAUUUGCUUAAAAAAACUACCUGAAGCUUCAUCCUCGGGCAACAGAGGAUUGAGCAUCA
B5: 15271559_15271679_6895_CDS_ENSG00000074181_ENST00000263388|human|control|control (ssRNA)
RNA: GGGAGUUCUACAGUCCGACGAUCGGGAAGUGGCUGGGCAGGCAGUGCCCCAGUGGUGGUGGCCAUGGCCCCAGUGGCAGUGGCUGGGCUAGGCGUGGAUUCGGACCAGUCUGAGAGGGAGGGAGGUGAGGGGCUGGCCCAGUGCAACAGAGGAUUGAGCAUCA
B6: 129698844_129698964_1004_3pUTR_ENSMUSG00000026349_ENSMUST00000027587|mouse|control|control (ssRNA)
RNA: GGGAGUUCUACAGUCCGACGAUCCUGCUAGCACUGAUAAAUUAUCAGAUGCACGGCUAUCUUGAACAGAAGUACUUCCUGAAUUUAGAGGUAUUGGAGCAGGGAACGUUGAUGUUGAUGGUUUCUGAAAGCUUGGGUUGGCAGCAACAGAGGAUUGAGCAUCA
B7: chr1:184247048:184247049:-_ENSMUSG00000047539_ENSMUST00000051431|mus_mus|FALSE|FALSE (ssRNA)
RNA: GGGAGUUCUACAGUCCGACGAUCCUGGAGCUAGAGCCAUAUUCCAAUCUACUUCCUAUUCCGAAGUCGUUUGGAUUUCCUAAGAGAGUCUAUGGCUUCCGUUGCCUUCCGUCGUUUCCGAGGGGACUCCUCACUCUGCCCAGACAACAGAGGAUUGAGCAUCA
B8: chr11:20101544:20101545:+_ENSMUSG00000020149_ENSMUST00000020358|mus_hu|FALSE|FALSE (ssRNA)
RNA: GGGAGUUCUACAGUCCGACGAUCUGCCGCAGCCGCCGCCCUGACUCUCCGCGCCACGGGUAAUCGAAAGAAAGGAAUGAGAUAGGCUGUUCCGGGAGAGCAAACGUCUUCCCCUACUCCGUCCCCUAGAACACAAUCAGCAGCCAACAGAGGAUUGAGCAUCA
B9: chr17:56552419:56552420:-_ENSMUSG00000013236_ENSMUST00000086828|mus_mus|mus_mus_mus_hu_False|18_68 (ssRNA)
RNA: GGGAGUUCUACAGUCCGACGAUCAAAAAAUACACUAUUUAAAAAAAAUGAAAUGUCACGGGAUACAAAAAAAUAUAGAGUUUUAAAAGAAAGCUGGAUUCUGGUCCCAGCCCAGUGGCAGGCAGGGGCAGAGCGGGGAGGAGCCAACAGAGGAUUGAGCAUCA
B10: chr17:56552419:56552420:-_ENSMUSG00000013236_ENSMUST00000086828|mus_mus|mus_mus_mus_hu_False|58_68 (ssRNA)
RNA: GGGAGUUCUACAGUCCGACGAUCAAAAAAUACACUAUUUAAAAAAAAUGAAAUGUCACGGGAUACAAAAAAAUAUACACUAUUAAAAGAAAGCUGGAUUCUGGUCCCAGCCCAGUGUCCCCAGGCUGCAGAGCGGGGAGGAGCCAACAGAGGAUUGAGCAUCA
B11: chr15:76910149:76910150:-_ENSMUSG00000033565_ENSMUST00000166610|mus_mus|FALSE|FALSE (ssRNA)
RNA: GGGAGUUCUACAGUCCGACGAUCAAUGCUGACGGAGGGAAGUCAUGUCUCUUAGGGGAAAGGAUCAGCUCAUCACUCGCUAUAUAACGCAGCCAAACGGGCUGCCCAACAAGCACGCACACAAGAAAUACUGUUAACAGAAAACAACAGAGGAUUGAGCAUCA
B12: chr17:56552419:56552420:-_ENSMUSG00000013236_ENSMUST00000086828|mus_mus|mus_mus_mus_hu_False|68_68 (ssRNA)
RNA: B10 RNA with C77G, C79G, A81U
B13: chr6:38652254:38652255:-_ENSG00000124767_ENST00000373365|hu_hu|hu_hu_hu_mus_False|58_98 (ssRNA)
RNA: GGGAGUUCUACAGUCCGACGAUCCGAGAACUUCAUAAUGGGAAAAUCAAGCUUCUGCAGGAGGGUCAGUCCAAGAACUCUAGUAUAAAAAUCCAGGGACUUCUUAGGAUCCUUAAUUCUUAGCAUCGUUUGCUGCAGUAGAAACAACAGAGGAUUGAGCAUCA
B14: chr15:37385894:37385895:-_ENSG00000134138_ENST00000382766|hu_mus|motif|central (ssRNA)
RNA: GGGAGUUCUACAGUCCGACGAUCGCUUCCAUCUCUCUCAUCAAUCACGAGGUCAAUGGGCAUUUUUCCCUUCAAACAGCGGAUGUACCGGUGGCAGAAGUUAUCACAUAGUUCGUGGACCUUUUCUAACUCCAGAAGAUGAAACAACAGAGGAUUGAGCAUCA
B15: chr8:29959424:29959425:+_ENSG00000104660_ENST00000321250|hu_hu|FALSE|FALSE (ssRNA)
RNA: GGGAGUUCUACAGUCCGACGAUCGAAGGGCACAUCCAAGCAUCAAAAACAUCAGUCCGAUUGCUCCUCCAAAGGACAAACUAAUCAAAGCUUUGAUGCCUGCCAUGGCGGUGACGUCGCUCCUGGCUCCACGACCCGAGGCGGCAACAGAGGAUUGAGCAUCA
B16: chr13:13598695:13598696:+_ENSMUSG00000005397_ENSMUST00000005532|mus_hu|FALSE|FALSE (ssRNA)
RNA: GGGAGUUCUACAGUCCGACGAUCCACCAAGUCAGUCUCAAAGAGCACCCGGCGCUGCGUGCCGUCCAGCUUCGCCACUUCUAUUCGAUCCAGGUUAGAGUCUGUCCAGAAGAUGUUGCGGCCAAGGUGAUCAACAGCGAUACCCAACAGAGGAUUGAGCAUCA
B17: chrX:73036348:73036349:-_ENSMUSG00000016382_ENSMUST00000114059|mus_mus|FALSE|FALSE (ssRNA)
RNA: GGGAGUUCUACAGUCCGACGAUCUGCGUACUUGGCGUUAUUGUGCUUGUCAUCUUCUGUUAGAUUCCCACUCUUCACAAGGUCAUAGUUAAUGCAGCCUGGUUGGAUGGCGUCAAUUAAAUCCACAACCGCCAAACUGGAGCUCAACAGAGGAUUGAGCAUCA
B18: 70939002_70942968_1374_3pUTR_ENSMUSG00000034761_ENSMUST00000110570|mouse|control|control (ssRNA)
RNA: GGGAGUUCUACAGUCCGACGAUCGCUCCGCUCUGGAAUUCCUGUUUGUUGAUCUAAUGGUAUGACGAAUGAUUGCGUGGGGCUCCAAGUCGUCCUCAUCGCCCUCACUGUAGGGAGCAUGGUUGUCCGGAUUGCUCACCUUGUCAACAGAGGAUUGAGCAUCA
B19: chr8:133807003:133807004:+_ENSG00000129292_ENST00000220847|hu_mus|FALSE|FALSE (ssRNA)
RNA: GGGAGUUCUACAGUCCGACGAUCUUUGUUAAUUGCUUCAAUCUUGGCAGGGUAAUAGCGACAGUCUGUCCAACGAGCCAGUACUUCUUCUCCAGCUUUAAAAUCAAAGAGCUCUUCCUCAUCCUUUAGCCCUUCUUUCCUUAGCAACAGAGGAUUGAGCAUCA
B20: chr9:37357388:37357389:+_ENSG00000147905_ENST00000336755|hu_hu|FALSE|FALSE (ssRNA)
RNA: GGGAGUUCUACAGUCCGACGAUCUUGGACACAGAGAAUUGAGAUCUCCAUGGAUAUUCAGUAACUCUAGGAAUGGCUGAAAUUAAAAAAACAAAACCAAAAACUCACUUUAUUUAAUCAUAGAUAAUAAACACAGUGCCAGAACAACAGAGGAUUGAGCAUCA
B21: chr2:49628383:49628384:+_ENSMUSG00000026764_ENSMUST00000028102|mus_hu|FALSE|FALSE (ssRNA)
RNA: GGGAGUUCUACAGUCCGACGAUCAUAAGCUUUGCAAAACCUGCCCCACAAGGACCCUUUUAUCAGACCGCAAAUAAUGGUAGAGCAGGUAUAUUGGGCUGGCACUGAUAACAAAAUUAAAGAAUGAAAAAAAUUUAAACAAAUCAACAGAGGAUUGAGCAUCA
B22: chrX:35959125:35959126:+_ENSMUSG00000000355_ENSMUST00000000365|mus_mus|FALSE|FALSE (ssRNA)
RNA: GGGAGUUCUACAGUCCGACGAUCAUUUGCUCCACUGAGUACAAAUUUGAUGGCUCCUUUAUCAACCUGCUGAUGUGGCAAGAUAAAAGGAUAUUUAUGAAGUAAUCUUAAAGUUGGAUAAAAAGGCCCUUCUCUUUGUCUAAACAACAGAGGAUUGAGCAUCA
B23: chr2:49628351:49628352:+_ENSMUSG00000026764_ENSMUST00000028102|mus_hu|FALSE|FALSE (ssRNA)
RNA: GGGAGUUCUACAGUCCGACGAUCACCGCAAAUAAUGGUAGAGCAGGUAUAUUGGGCUGGCACUGAUAACAAAAUUAAAGAAUGAAAAAAAUUUAAACAAAUGCAAAAUUGCCAUCUUCACAAAAUAAAUACUUCAAUAGAAUUCAACAGAGGAUUGAGCAUCA
B24: chr2:5814250:5814251:-_ENSMUSG00000025816_ENSMUST00000102981|mus_hu|mus_mus_mus_hu_True|68_108 (ssRNA)
RNA: GGGAGUUCUACAGUCCGACGAUCUUCCUUUCAGGCUUCUGAAUUUCUGGUAGAACUGCACAGAAUGGUUUAAUAACUUCUAAAAAUUUGAUGCCCAUGGCUGCUGCUGGGGAGGCCCAGGGGGAAACCGCGGCCUCGGCGCUGCAACAGAGGAUUGAGCAUCA
B25: 49527313_49535755_592_CDS_ENSMUSG00000026764_ENSMUST00000028102|mouse|control|control (ssRNA)
RNA: GGGAGUUCUACAGUCCGACGAUCCAUGGUAUGAGUUUUUCCUGAUGAAGUCUGCCCAUAUGCAAAAAUUGUUCCAUUAUAACCCUCAAGGACAUCUUUGACAAUCUGCUUUGCACAGGCAUUGUAGACCUGCUCCUGGGUUGUCAACAGAGGAUUGAGCAUCA

The target of the experiment is T1, UNK ZnF1-3. In words: nsRBNS (natural sequence RNA bind-n-seq); RBNS binding buffer (assumed for nsRBNS): 25 mM Tris pH 7.5, 150 mM KCl, 3 mM MgCl2, 0.01% Triton X-100, 500 ug/ml BSA, 20 U/ml SUPERase-In, 4 C; UNK is unkempt and MSI1 is Musashi-1; names of the RNAs are library labels; protein concentration not given here; high values mean tight binding.
As to B1, the binding signal came out at 0.804 enrichment R.

For B2, the binding signal amounted to 0.73 enrichment R.

B3: the binding signal turned out to be 0.894 enrichment R.

B4 returned a binding signal of 0.768 enrichment R.

On to B5, for which the binding signal stood at 2.43 enrichment R.

B6 returned a binding signal of 1.96 enrichment R.

As to B7, the binding signal was determined as 0.688 enrichment R.

Consider B8, for which the binding signal was determined as 1.67 enrichment R.

B9 returned a binding signal of 7.03 enrichment R.

Take B10: the binding signal is 11.3 enrichment R.

Turning to B11, the binding signal turned out to be 1.79 enrichment R.

B12 displayed a binding signal of 7.63 enrichment R.

B13 yielded a binding signal of 1.47 enrichment R.

With B14, the binding signal came out at 0.878 enrichment R.

In turn, B15 gave a binding signal of 1.29 enrichment R.

B16 registered a binding signal of 1.36 enrichment R.

With B17, the binding signal came out at 0.875 enrichment R.

As to B18, the binding signal was 0.565 enrichment R.

For B19, the binding signal amounted to 0.906 enrichment R.

Molecule B20 came in with a binding signal of 1.15 enrichment R.

B21 had a binding signal of 10 enrichment R.

With B22, the binding signal was found to be 0.981 enrichment R.

Take B23: the binding signal was 4.72 enrichment R.

The molecule B24 yielded a binding signal of 1.48 enrichment R.

As to B25, the binding signal was 0.621 enrichment R.
